RAD54 inh – blocks human RAD54 Holliday junction branch migration; Q92698; AID 602329; FAM/BHQ fluorescence; 360,000 compounds, 0.14% hits; inhibition, % at 10.4 µM;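 active = mean normalized replicate activity at least 40 and at least half of replicates scoring 40 or more; inconclusive = only one of the two criteria met; inactive = mean below 40 and under half of replicates reaching 40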;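 note: 0% = median of neutral control wells and 100% = median of positive control wells; inhibitors cause a drop in the FAM fluorescence signal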
Target sequence (Q92698 whole entry, looked up): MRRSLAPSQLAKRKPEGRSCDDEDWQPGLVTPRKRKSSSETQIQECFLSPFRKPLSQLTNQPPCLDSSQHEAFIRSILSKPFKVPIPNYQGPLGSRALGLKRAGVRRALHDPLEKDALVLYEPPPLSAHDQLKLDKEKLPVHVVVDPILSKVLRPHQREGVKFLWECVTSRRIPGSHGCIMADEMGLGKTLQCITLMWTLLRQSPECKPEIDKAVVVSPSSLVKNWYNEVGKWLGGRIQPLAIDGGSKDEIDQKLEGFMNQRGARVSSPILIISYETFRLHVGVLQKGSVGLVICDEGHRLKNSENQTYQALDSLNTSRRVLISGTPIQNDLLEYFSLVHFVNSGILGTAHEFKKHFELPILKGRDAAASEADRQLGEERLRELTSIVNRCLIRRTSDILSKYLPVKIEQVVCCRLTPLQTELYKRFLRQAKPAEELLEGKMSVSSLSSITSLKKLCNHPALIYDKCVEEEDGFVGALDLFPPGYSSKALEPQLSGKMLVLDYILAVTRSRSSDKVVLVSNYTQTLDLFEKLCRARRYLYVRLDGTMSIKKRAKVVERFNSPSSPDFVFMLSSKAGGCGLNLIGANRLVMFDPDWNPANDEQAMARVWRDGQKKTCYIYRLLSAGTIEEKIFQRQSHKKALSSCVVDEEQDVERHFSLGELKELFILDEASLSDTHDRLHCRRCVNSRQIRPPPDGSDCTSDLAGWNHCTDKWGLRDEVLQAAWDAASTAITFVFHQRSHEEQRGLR
RAD52 inh – RAD52 (human) annealing inhibition. inhibition, % at 18.7 µM. P43351. recombinant RAD52 DNA annealing, FRET fluorescence. 360,000 compounds, 0.46% hits;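 active = every replicate showing at least 50% inhibition; inconclusive = mean inhibition at least 50% but not in every replicate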
CFTR F508del cor – CFTR F508del correction in bronchial cells. CFBE cells, YFP halide quenching; stimulated with forskolin plus potentiator P3; % fluorescence drop versus neutral controls. activity (quench increase), % at 7.58 µM. 350,000 compounds, 0.36% hits. AID 720511;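 active = mean added fluorescence quench of at least 8% versus neutral control, with both replicates also reaching 8%; inconclusive = only one of the mean or replicate conditions met; inactive = mean below 8% and not both replicates reaching 8%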;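 note: cells transiently co-express mutant CFTR-F508del with the halide-sensitive YFP; corrector assay measuring rescue of mutant channel to the surface after 24 h compound exposure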
INS-1E GSIS act – primary screen for activators of insulin secretion dependent on glucose, INS-1E cells, GLuc reporter luminescence; INS-1E GLuc reporter insulin secretion, 2-3 h; activation, % at 16.6 µM; 370,000 compounds, 0.61% hits; AID 743287;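 active = lowest replicate activation of at least 40%, so every replicate reaches that level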;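 note: 0% = median of neutral control wells and 100% = median of IBMX positive control wells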
EWS-Fli inh – blocks EWS/Fli oncoprotein-driven transcription | inhibition, % at 12.6 µM | A673 NR0B1-luciferase reporter, viability-normalised | 350,000 compounds, 0.67% hits | AID 651661;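 active = mean inhibition of at least 50% after viability correction, with every replicate also passing that limit; inconclusive = mean reaches 50% but only one of two replicates passes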;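 note: firefly luciferase signal divided by Alamar Blue viability fluorescence both relative to DMSO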
LGR2 inh – blocks bursicon-induced cAMP signaling via Drosophila LGR2; HEK293 LGR2, CRE-luciferase, bursicon-stimulated, 4 h; inhibition, % at 9.99 µM; 380,000 compounds, 0.35% hits; AID 720647;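 active = drop in luminescence signal, shown as inhibition above about 50% in the replicate tests, limit read from the data, passing the limit was not always enough; inconclusive = probably only some replicates passing the limit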;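 note: agonist challenge used bursicon conditioned medium at about half maximal strength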
DNA binder FP-1 – DNA binding small molecules; shares compounds with EWS-Fli inh; salmon sperm DNA acridine orange fluorescence polarization; AC35, µM (doses to about 68 µM), for the others: top-dose activity change, negative = DNA binding; 640 compounds, 2% hits; AID 720586;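 active = fitted curve reaches a 35% signal fall AC35 below twice the sample's top valid tested dose, actives reach about 48 µM in these data; inactive = the rest, including activity in the rising direction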;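 note: lower polarization ratio signals compound binding to DNA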
DNA binder FP-2 – DNA binding artifact in RAD52 counter-screen; shares compounds with RAD52 inh; Salmon sperm DNA/acridine orange FP displacement; AC50, µM; 1,000 compounds, 8% hits;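 active = fitted half-maximal concentration for signal loss at or below twice the highest dose tested, in every separate run, actives reach about 64 µM in these data; inconclusive = runs disagree, or flat partial signal loss, or poor fit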
An asterisk follows results filed as active; i = inactive; ? = inconclusive; / = no result shown; ! = a repeat was not active. Compounds with a hit are over-represented: about 1.8% of the library has one in this group of screens.

SMILES	RAD54 inh	RAD52 inh	CFTR F508del cor	INS-1E GSIS act	EWS-Fli inh	LGR2 inh	DNA binder FP-2	others
COc1cc(CNC(C)c2ccccc2)cc(Br)c1OCc1ccc(F)cc1 (stereo not drawn)	-4.8	53.9*	1.0	-22.3	16.1	25.1	i
OC(CN1CCNCC1)Cn1c2ccccc2c2ccccc21 (stereo not drawn)	18.9	79.0*	1.3	-11.9	-16.4	8.5	i
Cc1noc(C)c1S(=O)(=O)Nc1ccc2c(c1)C(=O)N([C@H](C)CO)C[C@H](C)[C@H](CN(C)S(=O)(=O)c1ccc(F)cc1)OCCCC[C@H](C)O2	-9.0	-72.2	2.6	-1.9	15.5	-3.6	/
OC(c1ccccc1)(c1ccccc1)C1CCN(CCCOc2ccc3c(c2)CCCC3)CC1	/	51.3*	-0.9	761.6*	47.1	31.2	i
N[C@@H](CO)c1cn([C@@H](Cc2cc3ccccc3[nH]2)C(=O)N2CCNCC2)nn1	33.5	92.6*	1.6	23.6	-23.1	-4.5	i
CC1(C)N=C(N)N=C(N)N1c1ccc(CCCCc2ccccc2)cc1	29.4	85.2*	0.5	-28.0	56.9*	43.0	i	DNA binder FP-1=-4.3%
CN(C)CCCNC(=O)c1ccc(-c2cc3nc(NCc4cccnc4)n(C)c(=O)c3s2)cc1	34.7	75.9*	2.7	-14.3	0.1	-17.4	i
Cc1cc(N2CCCC2)nc2ccc(NC(=S)NCCCN3CCC(C)CC3)cc12	/	75.6*	0.1	18.1	14.6	11.6	i
CCN(CC)CCCNC(=O)c1cc(Nc2ccc(OC)cc2OC)nc2ccccc12	-1.3	8.0	4.1	-15.8	2.0	1.9	i
C=CC[N@@+]12CC[C@]34c5ccccc5N5/C=C6\C7N(/C=C(\C53)[C@@H](C[C@@H]41)/C(=C/CO)C2)c1ccccc1[C@@]71CC[N@@+]2(CC=C)C/C(=C\CO)[C@@H]6C[C@@H]12 (stereo partly drawn)	3.4	69.2*	0.2	-0.7	1.5	18.3	i
COC(=O)Cn1c(Cc2ccccc2)nc2ccccc21	8.8	-11.8	-0.4	10.8	-2.0	-22.2	/
COc1ccc(-c2cc(CNc3nc(NC(C)C)nc4cc(-c5ccccc5)sc34)on2)cc1	-0.9	-11.7	-2.5	1.6	53.9*	-63.3	/	DNA binder FP-1=-1.4%
c1cncc(-c2nc(NCCCN3CCOCC3)c3c4c(sc3n2)CCC4)c1	/	61.5*	-0.6	10.6	5.3	2.7	i
COc1cc2c3nnc(-c4ccc(F)cc4)c-3cn(Cc3ccccc3F)c2cc1OC	/	i	/	12.3	?	6.0	/
Cc1cc(C(=O)Nc2ccc3c(c2)C(=O)N(C)[C@@H]2CC[C@@H](CC(=O)NCC(F)(F)F)O[C@H]2CO3)no1	-6.3	4.4	-1.1	5.9	-4.2	-3.5	/
CCCCCCCCCCCCCCCC[n+]1ccccc1	55.2*	92.8*	2.2	497.2*	59.9*	61.2*!	?
Cc1ccc(N2CC(C(=O)Nc3cccc(F)c3)CC2=O)cc1 (stereo not drawn)	-3.5	2.1	0.1	-3.5	6.0	0.9	/
C=CCNc1nc(N)c([N+](=O)[O-])c(Nc2ccccc2OC)n1	1.7	-6.2	1.0	-17.5	-25.8	-14.7	/
COc1ccc(/C=C2\SC(=O)N(CCCC(=O)Nc3ccc(C(=O)O)cc3)C2=O)cc1	-3.6	-10.8	0.5	/	82.3*	0.4	/	DNA binder FP-1=5.8%
C[C@H]1CCCCO[C@@H](CN(C)C(=O)CCCN(C)C)[C@@H](C)CN([C@@H](C)CO)C(=O)c2cc(NC(=O)Cc3ccccc3)ccc2O1	6.2	22.7	0.3	33.2	-10.1	-4.4	/
Cc1cc2sc3ccc(C#CC4(O)CCCCC4)cc3c(=O)c2cc1C	-1.7	-20.0	-3.2	/	90.8*	/	/	DNA binder FP-1=5.2%
CCN1CCN(c2cc(C)c3cc(NC(=O)c4cccs4)ccc3n2)CC1	29.7	62.9*	1.3	4.1	-51.0	-33.7	i
CN(NC(=O)c1ccc(Cl)cc1)c1cccc(Cl)n1	-4.2	/	/	/	/	/	/
Cc1noc(C)c1C(=O)Nc1sccc1C(N)=O	-2.6	-47.6	1.0	3.2	76.4*	-9.4	/	DNA binder FP-1=-21.0%
CC1(C)Cc2c(c(-c3ccco3)nc3sc4c(NCC5CCCO5)ncnc4c23)CO1 (stereo not drawn)	/	/	/	38.3	/	10.2	/
SMILES	RAD54 inh	RAD52 inh	CFTR F508del cor	INS-1E GSIS act	EWS-Fli inh	LGR2 inh	DNA binder FP-2	others
O=C(CSc1ncnc2c1nnn2Cc1ccccc1)NC1CCCC1	/	-3.3	-1.8	-4.8	3.1	-2.4	/
CCN(CC)CCOC(=O)c1ccc(N/C=C(/C#N)c2nc(-c3ccc(OC)c(OC)c3)cs2)cc1	/	70.3*	-0.6	56.2*	7.1	2.2	i
CCOC(=O)c1c(NC(=O)C[n+]2ccc(Cc3ccccc3)cc2)sc(C)c1C	/	50.3*	2.8	-12.1	20.5	30.4	i
COc1ccc(NC(=O)CCCNC(=O)Cn2cnc3sc(C)c(C)c3c2=O)cc1Cl	9.3	-13.3	-3.6	-19.2	1.3	0.8	/
N#C[C@H]1N[C@H](CO)[C@H]1c1ccc(C#Cc2ccccc2F)cc1	-16.4	7.0	-1.5	-1.3	52.7*	23.7	/	DNA binder FP-1=3.7%
CCN1CCN(CCCNC(=O)c2ccc(/C=C3/Sc4ccccc4N(Cc4ccccc4F)C3=O)cc2)CC1	53.9*	75.9*	-3.5	99.9*	9.8	21.4	i
O=C(CC1NC2CCCCC2NC1=O)Nc1ccc2c(c1)OCO2 (stereo not drawn)	5.1	/	/	/	/	/	/
COc1ccccc1C1c2ccc3ccccc3c2Oc2ncn(CCN(C)C)c(=N)c21 (stereo not drawn)	13.1	60.1*	1.2	75.0	23.3	-6.3	i
O=S(=O)(c1ccc(Cl)cc1)N(Cc1ccccn1)Cc1ccccn1	2.6	-17.6	-1.2	2.3	-8.8	6.9	/
CCOC(=O)Cc1csc(NC(=O)C(C)c2ccc([N+](=O)[O-])cc2)n1 (stereo not drawn)	/	-14.1	/	-10.6	0.8	-12.5	/
C(=C\c1ccc(C2[C@H]3CNC[C@@H]2N3Cc2ccccn2)cc1)/c1ccccc1 (stereo partly drawn)	/	13.7	0.3	-0.4	58.9*!	-8.3	/	DNA binder FP-1=-10.5%
Cc1c(C)n(Cc2ccccc2)c2ccc(C(=O)OCCN(C)C)cc12	30.9	65.9*	-0.1	4.8	2.1	-9.7	i
CCOc1cccc2sc(N(CCCN(C)C)C(=O)c3ccc(C(=O)c4ccccc4)cc3)nc12	35.1	51.5*	-4.7	-42.0	/	1.6	i
CCC1CCc2sc(C(=O)N3CCN(c4ccccn4)CC3)cc2C1 (stereo not drawn)	4.0	-14.7	-6.9	4.1	/	-6.8	/
N#C[C@@H]1[C@H](c2ccc(-c3ccc(F)cc3)cc2)[C@H](CO)N1C(=O)Cc1ccccc1	-6.3	-53.2	-2.7	0.6	7.5	-2.0	/
Cc1ccc(-c2csc(NC(=O)CSc3nc4ccccc4c(=O)n3CCCN(C)C)n2)cc1	/	91.2*	-4.0	-7.3	4.4	11.1	i

Screens deposited in PubChem by Broad Institute.
